According to paper PMC11062922 (Nature Chemical Biology, 2023):
Read-outs that look alike come from different tables or passages of the source.

Experiments:
AURKB = settings: read-out: apparent Kd, n = 1
CDKL5 = settings: read-out: apparent Kd, n = 1
[1] = compound concentrations:100 nM and 1000 nM (sheet 'Lestaurtinib' of Supplementary Table 1),run:Lestaurtinib_02438_R3,Plate:MR008
[2] = compound concentrations:100 nM and 1000 nM (sheet 'Lestaurtinib' of Supplementary Table 1),run:Lestaurtinib_02443_R2,Plate:MR009
[3] = compound concentrations:100 nM and 1000 nM (sheet 'Lestaurtinib' of Supplementary Table 1),run:Lestaurtinib_02473_R1,Plate:MR010
[4] = compound concentrations:100 nM and 1000 nM (sheet 'Lestaurtinib' of Supplementary Table 1),run:Lestaurtinib_02487_R1,Plate:MR012
[5] = compound concentrations:100 nM and 1000 nM (sheet 'Lestaurtinib' of Supplementary Table 1),run:Lestaurtinib_02487_R2,Plate:MR012
[6] = compound concentrations:100 nM and 1000 nM (sheet 'Lestaurtinib' of Supplementary Table 1),run:Lestaurtinib_02566_R1,Plate:MR014
[7] = compound concentrations:100 nM and 1000 nM (sheet 'Lestaurtinib' of Supplementary Table 1),run:Lestaurtinib_02572_R1,Plate:MR015

For Lestaurtinib, the potency estimated from few doses (AURKB; [1]) was 161 nM, the potency estimated from few doses (AURKB; compound concentrations:100 nM and 1000 nM (sheet 'Lestaurtinib' of Supplementary Table 1),run:Lestaurtinib_02443_R1,Plate:MR009) was 193 nM and the potency estimated from few doses (AURKB; [2]) was 260 nM. For the same substance, the potency estimated from few doses (AURKB; [3]) was 144 nM, the potency estimated from few doses (AURKB; [4]) was 224 nM and the potency estimated from few doses (AURKB; [5]) was 219 nM. It also gave a potency estimated from few doses (AURKB; compound concentrations:100 nM and 1000 nM (sheet 'Lestaurtinib' of Supplementary Table 1),run:Lestaurtinib_02496_R2,Plate:MR013) of 115 nM, a potency estimated from few doses (AURKB; [6]) of 273 nM and a potency estimated from few doses (AURKB; compound concentrations:100 nM and 1000 nM (sheet 'Lestaurtinib' of Supplementary Table 1),run:Lestaurtinib_02566_R2,Plate:MR014) of 297 nM. It also gave a potency estimated from few doses (AURKB; [7]) of 271 nM, a potency estimated from few doses (AURKB; compound concentrations:100 nM and 1000 nM (sheet 'Lestaurtinib' of Supplementary Table 1),run:Lestaurtinib_02572_R3,Plate:MR015) of 151 nM and a potency estimated from few doses (AURKB; compound concentrations:100 nM and 1000 nM (sheet 'Lestaurtinib' of Supplementary Table 1),run:Lestaurtinib_02577_R1,Plate:MR016) of 239 nM. For the same substance, the potency estimated from few doses (AURKB; compound concentrations:100 nM and 1000 nM (sheet 'Lestaurtinib' of Supplementary Table 1),run:Lestaurtinib_02584_R1,Plate:MR017) was 236 nM, the potency estimated from few doses (AURKB; compound concentrations:100 nM and 1000 nM (sheet 'Lestaurtinib' of Supplementary Table 1),run:Lestaurtinib_02584_R2,Plate:MR017) was 271 nM and the potency estimated from few doses (AURKB; compound concentrations:100 nM and 1000 nM (sheet 'Lestaurtinib' of Supplementary Table 1),run:Lestaurtinib_02584_R3,Plate:MR017) was 237 nM. For the same substance, the potency estimated from few doses (AURKB; compound concentrations:100 nM and 1000 nM (sheet 'Lestaurtinib' of Supplementary Table 1),run:Lestaurtinib_02601_R2,Plate:MR018) was 240 nM, the potency estimated from few doses (AURKB; compound concentrations:100 nM and 1000 nM (sheet 'Lestaurtinib' of Supplementary Table 1),run:Lestaurtinib_02606_R1,Plate:MR019) was 271 nM and the potency estimated from few doses (AURKB; compound concentrations:100 nM and 1000 nM (sheet 'Lestaurtinib' of Supplementary Table 1),run:Lestaurtinib_02624_R1,Plate:MR020) was 259 nM. It also gave a potency estimated from few doses (AURKB; compound concentrations:100 nM and 1000 nM (sheet 'Lestaurtinib' of Supplementary Table 1),run:Lestaurtinib_02624_R2,Plate:MR020) of 278 nM, a potency estimated from few doses (AURKB; compound concentrations:100 nM and 1000 nM (sheet 'Lestaurtinib' of Supplementary Table 1),run:Lestaurtinib_02624_R3,Plate:MR020) of 260 nM and a potency estimated from few doses (AURKB; compound concentrations:100 nM and 1000 nM (sheet 'Lestaurtinib' of Supplementary Table 1),run:Lestaurtinib_02724_R1,Plate:MR021) of 414 nM. It also gave a potency estimated from few doses (AURKB; compound concentrations:100 nM and 1000 nM (sheet 'Lestaurtinib' of Supplementary Table 1),run:Lestaurtinib_02724_R2,Plate:MR021) of 253 nM, a potency estimated from few doses (AURKB; compound concentrations:100 nM and 1000 nM (sheet 'Lestaurtinib' of Supplementary Table 1),run:Lestaurtinib_02724_R3,Plate:MR021) of 80.5 nM and a potency estimated from few doses (AURKB; compound concentrations:100 nM and 1000 nM (sheet 'Lestaurtinib' of Supplementary Table 1),run:Lestaurtinib_02741_R1,Plate:MR023) of 289 nM. It also gave a potency estimated from few doses (AURKB; compound concentrations:100 nM and 1000 nM (sheet 'Lestaurtinib' of Supplementary Table 1),run:Lestaurtinib_02741_R2,Plate:MR023) of 259 nM, a potency estimated from few doses (AURKB; compound concentrations:100 nM and 1000 nM (sheet 'Lestaurtinib' of Supplementary Table 1),run:Lestaurtinib_02748_R1,Plate:MR024) of 229 nM and a potency estimated from few doses (AURKB; compound concentrations:100 nM and 1000 nM (sheet 'Lestaurtinib' of Supplementary Table 1),run:Lestaurtinib_02748_R2,Plate:MR024) of 286 nM. For the same substance, the potency estimated from few doses (AURKB; compound concentrations:100 nM and 1000 nM (sheet 'Lestaurtinib' of Supplementary Table 1),run:Lestaurtinib_02752_R1,Plate:MR025) was 290 nM, the potency estimated from few doses (AURKB; compound concentrations:100 nM and 1000 nM (sheet 'Lestaurtinib' of Supplementary Table 1),run:Lestaurtinib_02765_R1,Plate:MR026) was 275 nM and the potency estimated from few doses (AURKB; compound concentrations:100 nM and 1000 nM (sheet 'Lestaurtinib' of Supplementary Table 1),run:Lestaurtinib_02765_R3,Plate:MR026) was 350 nM. For the same substance, the potency estimated from few doses (AURKB; compound concentrations:100 nM and 1000 nM (sheet 'Lestaurtinib' of Supplementary Table 1),run:Lestaurtinib_02766_R2,Plate:MR027) was 95.3 nM, the potency estimated from few doses (AURKB; compound concentrations:100 nM and 1000 nM (sheet 'Lestaurtinib' of Supplementary Table 1),run:Lestaurtinib_02768_R1,Plate:MR028) was 151 nM and the potency estimated from few doses (AURKB; compound concentrations:100 nM and 1000 nM (sheet 'Lestaurtinib' of Supplementary Table 1),run:Lestaurtinib_02768_R2,Plate:MR028) was 146 nM. It also gave a potency estimated from few doses (AURKB; compound concentrations:100 nM and 1000 nM (sheet 'Lestaurtinib' of Supplementary Table 1),run:Lestaurtinib_02768_R3,Plate:MR028) of 169 nM, a potency estimated from few doses (AURKB; compound concentrations:100 nM and 1000 nM (sheet 'Lestaurtinib' of Supplementary Table 1),run:Lestaurtinib_02795_R2,Plate:MR022) of 132 nM and a potency estimated from few doses (AURKB; compound concentrations:100 nM and 1000 nM (sheet 'Lestaurtinib' of Supplementary Table 1),run:Lestaurtinib_02795_R3,Plate:MR022) of 269 nM. For the same substance, the potency estimated from few doses (AURKB; compound concentrations:100 nM and 1000 nM (sheet 'Lestaurtinib' of Supplementary Table 1),run:Lestaurtinib_02802_R2,Plate:MR029) was 144 nM, the potency estimated from few doses (AURKB; compound concentrations:100 nM and 1000 nM (sheet 'Lestaurtinib' of Supplementary Table 1),run:Lestaurtinib_02802_R3,Plate:MR029) was 83.6 nM and the potency estimated from few doses (AURKB; compound concentrations:100 nM and 1000 nM (sheet 'Lestaurtinib' of Supplementary Table 1),run:Lestaurtinib_02896_R3,Plate:MR030) was 218 nM. It also gave a potency estimated from few doses (AURKB; compound concentrations:100 nM and 1000 nM (sheet 'Lestaurtinib' of Supplementary Table 1),run:Lestaurtinib_03172_R1,Plate:MR031) of 146 nM, a potency estimated from few doses (AURKB; compound concentrations:100 nM and 1000 nM (sheet 'Lestaurtinib' of Supplementary Table 1),run:Lestaurtinib_03172_R3,Plate:MR031) of 290 nM and a potency estimated from few doses (AURKB; compound concentrations:100 nM and 1000 nM (sheet 'Lestaurtinib' of Supplementary Table 1),run:Lestaurtinib_03252_R2,Plate:MR032) of 136 nM. The potency estimated from few doses (AURKB; compound concentrations:100 nM and 1000 nM (sheet 'Lestaurtinib' of Supplementary Table 1),run:Lestaurtinib_03260_R2,Plate:MR033) was 243 nM, the potency estimated from few doses (CDKL5; compound concentrations:100 nM and 1000 nM (sheet 'Lestaurtinib' of Supplementary Table 1),run:Lestaurtinib_02339_R1,Plate:MR001) was 72.5 nM and the potency estimated from few doses (CDKL5; compound concentrations:100 nM and 1000 nM (sheet 'Lestaurtinib' of Supplementary Table 1),run:Lestaurtinib_02339_R2,Plate:MR001) was 37.7 nM. The potency estimated from few doses (CDKL5; compound concentrations:100 nM and 1000 nM (sheet 'Lestaurtinib' of Supplementary Table 1),run:Lestaurtinib_02364_R1,Plate:MR002) was 5.84 nM, the potency estimated from few doses (CDKL5; compound concentrations:100 nM and 1000 nM (sheet 'Lestaurtinib' of Supplementary Table 1),run:Lestaurtinib_02364_R3,Plate:MR002) was 158 nM and the potency estimated from few doses (CDKL5; compound concentrations:100 nM and 1000 nM (sheet 'Lestaurtinib' of Supplementary Table 1),run:Lestaurtinib_02367_R2,Plate:MR003) was 373 nM. It also gave a potency estimated from few doses (CDKL5; compound concentrations:100 nM and 1000 nM (sheet 'Lestaurtinib' of Supplementary Table 1),run:Lestaurtinib_02367_R3,Plate:MR003) of 37.9 nM, a potency estimated from few doses (CDKL5; compound concentrations:100 nM and 1000 nM (sheet 'Lestaurtinib' of Supplementary Table 1),run:Lestaurtinib_02381_R1,Plate:MR004) of 135 nM and a potency estimated from few doses (CDKL5; compound concentrations:100 nM and 1000 nM (sheet 'Lestaurtinib' of Supplementary Table 1),run:Lestaurtinib_02381_R2,Plate:MR004) of 149 nM. It also gave a potency estimated from few doses (CDKL5; compound concentrations:100 nM and 1000 nM (sheet 'Lestaurtinib' of Supplementary Table 1),run:Lestaurtinib_02381_R3,Plate:MR004) of 269 nM, a potency estimated from few doses (CDKL5; compound concentrations:100 nM and 1000 nM (sheet 'Lestaurtinib' of Supplementary Table 1),run:Lestaurtinib_02407_R1,Plate:MR005) of 43.6 nM and a potency estimated from few doses (CDKL5; compound concentrations:100 nM and 1000 nM (sheet 'Lestaurtinib' of Supplementary Table 1),run:Lestaurtinib_02407_R2,Plate:MR005) of 167 nM. It also gave a potency estimated from few doses (CDKL5; compound concentrations:100 nM and 1000 nM (sheet 'Lestaurtinib' of Supplementary Table 1),run:Lestaurtinib_02437_R1,Plate:MR007) of 32 nM, a potency estimated from few doses (CDKL5; compound concentrations:100 nM and 1000 nM (sheet 'Lestaurtinib' of Supplementary Table 1),run:Lestaurtinib_02437_R2,Plate:MR007) of 113 nM and a potency estimated from few doses (CDKL5; compound concentrations:100 nM and 1000 nM (sheet 'Lestaurtinib' of Supplementary Table 1),run:Lestaurtinib_02437_R3,Plate:MR007) of 2.19 nM. The potency estimated from few doses (CDKL5; compound concentrations:100 nM and 1000 nM (sheet 'Lestaurtinib' of Supplementary Table 1),run:Lestaurtinib_02438_R1,Plate:MR008) was 8.7 nM, the potency estimated from few doses (CDKL5; compound concentrations:100 nM and 1000 nM (sheet 'Lestaurtinib' of Supplementary Table 1),run:Lestaurtinib_02438_R2,Plate:MR008) was 181 nM and the potency estimated from few doses (CDKL5; [1]) was 176 nM. The potency estimated from few doses (CDKL5; [2]) was 27.1 nM, the potency estimated from few doses (CDKL5; compound concentrations:100 nM and 1000 nM (sheet 'Lestaurtinib' of Supplementary Table 1),run:Lestaurtinib_02443_R3,Plate:MR009) was 41.7 nM and the potency estimated from few doses (CDKL5; [3]) was 70.4 nM. For the same substance, the potency estimated from few doses (CDKL5; compound concentrations:100 nM and 1000 nM (sheet 'Lestaurtinib' of Supplementary Table 1),run:Lestaurtinib_02473_R3,Plate:MR010) was 212 nM, the potency estimated from few doses (CDKL5; compound concentrations:100 nM and 1000 nM (sheet 'Lestaurtinib' of Supplementary Table 1),run:Lestaurtinib_02482_R1,Plate:MR011) was 33.6 nM and the potency estimated from few doses (CDKL5; compound concentrations:100 nM and 1000 nM (sheet 'Lestaurtinib' of Supplementary Table 1),run:Lestaurtinib_02482_R2,Plate:MR011) was 27.4 nM. For the same substance, the potency estimated from few doses (CDKL5; [4]) was 190 nM, the potency estimated from few doses (CDKL5; [5]) was 449 nM and the potency estimated from few doses (CDKL5; compound concentrations:100 nM and 1000 nM (sheet 'Lestaurtinib' of Supplementary Table 1),run:Lestaurtinib_02496_R1,Plate:MR013) was 14.9 nM. The potency estimated from few doses (CDKL5; [6]) was 298 nM, the potency estimated from few doses (CDKL5; compound concentrations:100 nM and 1000 nM (sheet 'Lestaurtinib' of Supplementary Table 1),run:Lestaurtinib_02566_R3,Plate:MR014) was 21.2 nM and the potency estimated from few doses (CDKL5; [7]) was 389 nM.
